Laboratory results published in ChEMBL document CHEMBL1961873, “Compounds: GSK PKIS; Assays: Nanosyn kinase panel” (2012).

Columns and labels:
[1] = biological target: T1, Serine/threonine-protein kinase D2 (Homo sapiens) (UniProt Q9BZL6); conditions: at 1 µM;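 further: mean value of PRKD2 inhibition, from the GSK PKIS screening panel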
T1 sequence (whole entry): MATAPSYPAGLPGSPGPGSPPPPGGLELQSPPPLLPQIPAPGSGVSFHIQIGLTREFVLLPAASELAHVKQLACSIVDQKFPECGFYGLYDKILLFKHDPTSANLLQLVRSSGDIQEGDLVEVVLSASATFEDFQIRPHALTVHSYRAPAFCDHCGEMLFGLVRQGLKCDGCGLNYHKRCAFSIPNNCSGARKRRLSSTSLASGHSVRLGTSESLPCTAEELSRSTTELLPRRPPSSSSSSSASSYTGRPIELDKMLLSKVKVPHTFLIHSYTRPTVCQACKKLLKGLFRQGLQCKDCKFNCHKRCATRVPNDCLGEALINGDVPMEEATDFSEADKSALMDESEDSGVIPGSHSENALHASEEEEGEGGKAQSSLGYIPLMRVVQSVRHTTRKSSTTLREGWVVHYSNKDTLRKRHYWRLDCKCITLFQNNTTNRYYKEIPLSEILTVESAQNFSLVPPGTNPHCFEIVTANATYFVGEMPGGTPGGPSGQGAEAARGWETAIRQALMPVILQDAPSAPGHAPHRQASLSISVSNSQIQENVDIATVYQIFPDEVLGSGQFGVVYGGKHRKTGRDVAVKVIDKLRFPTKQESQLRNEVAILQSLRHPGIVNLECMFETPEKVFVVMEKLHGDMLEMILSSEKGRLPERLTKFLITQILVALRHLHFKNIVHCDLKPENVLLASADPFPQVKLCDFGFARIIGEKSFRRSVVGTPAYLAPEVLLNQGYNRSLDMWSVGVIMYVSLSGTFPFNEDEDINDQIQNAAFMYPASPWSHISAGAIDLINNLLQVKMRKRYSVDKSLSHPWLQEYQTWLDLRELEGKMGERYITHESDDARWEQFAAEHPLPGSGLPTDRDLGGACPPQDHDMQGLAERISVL

[2] = biological target: T2, Serine/threonine-protein kinase D3 (Homo sapiens) (UniProt O94806); conditions: at 0.1 µM
T2 sequence (whole entry): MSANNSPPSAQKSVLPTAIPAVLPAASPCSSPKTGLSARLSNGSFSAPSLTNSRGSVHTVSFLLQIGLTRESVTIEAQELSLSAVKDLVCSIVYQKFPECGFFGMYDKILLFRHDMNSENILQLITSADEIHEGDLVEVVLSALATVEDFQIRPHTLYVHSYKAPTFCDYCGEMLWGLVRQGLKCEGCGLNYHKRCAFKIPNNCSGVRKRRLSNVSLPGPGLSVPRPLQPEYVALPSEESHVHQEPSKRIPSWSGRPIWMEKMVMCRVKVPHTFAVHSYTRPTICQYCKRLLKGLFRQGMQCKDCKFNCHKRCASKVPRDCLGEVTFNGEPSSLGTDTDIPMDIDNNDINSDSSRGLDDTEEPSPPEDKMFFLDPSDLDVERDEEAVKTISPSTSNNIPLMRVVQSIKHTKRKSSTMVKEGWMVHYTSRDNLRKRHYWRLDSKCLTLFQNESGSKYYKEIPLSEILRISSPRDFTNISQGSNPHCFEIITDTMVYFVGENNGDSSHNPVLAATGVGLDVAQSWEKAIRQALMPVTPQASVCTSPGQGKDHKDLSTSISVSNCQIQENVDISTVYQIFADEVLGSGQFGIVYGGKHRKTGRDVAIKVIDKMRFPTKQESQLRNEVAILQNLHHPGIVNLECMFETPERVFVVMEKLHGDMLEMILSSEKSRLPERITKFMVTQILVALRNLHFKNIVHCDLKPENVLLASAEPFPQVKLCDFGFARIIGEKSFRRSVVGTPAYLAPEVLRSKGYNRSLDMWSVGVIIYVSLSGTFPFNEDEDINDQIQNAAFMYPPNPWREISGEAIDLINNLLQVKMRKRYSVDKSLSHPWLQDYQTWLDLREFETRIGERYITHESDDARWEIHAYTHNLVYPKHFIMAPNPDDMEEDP

[3] = biological target: T2, Serine/threonine-protein kinase D3 (Homo sapiens); conditions: at 1 µM
[4] = biological target: T3, cGMP-dependent protein kinase 1 (Homo sapiens) (UniProt Q13976); conditions: at 0.1 µM
T3 sequence (whole entry): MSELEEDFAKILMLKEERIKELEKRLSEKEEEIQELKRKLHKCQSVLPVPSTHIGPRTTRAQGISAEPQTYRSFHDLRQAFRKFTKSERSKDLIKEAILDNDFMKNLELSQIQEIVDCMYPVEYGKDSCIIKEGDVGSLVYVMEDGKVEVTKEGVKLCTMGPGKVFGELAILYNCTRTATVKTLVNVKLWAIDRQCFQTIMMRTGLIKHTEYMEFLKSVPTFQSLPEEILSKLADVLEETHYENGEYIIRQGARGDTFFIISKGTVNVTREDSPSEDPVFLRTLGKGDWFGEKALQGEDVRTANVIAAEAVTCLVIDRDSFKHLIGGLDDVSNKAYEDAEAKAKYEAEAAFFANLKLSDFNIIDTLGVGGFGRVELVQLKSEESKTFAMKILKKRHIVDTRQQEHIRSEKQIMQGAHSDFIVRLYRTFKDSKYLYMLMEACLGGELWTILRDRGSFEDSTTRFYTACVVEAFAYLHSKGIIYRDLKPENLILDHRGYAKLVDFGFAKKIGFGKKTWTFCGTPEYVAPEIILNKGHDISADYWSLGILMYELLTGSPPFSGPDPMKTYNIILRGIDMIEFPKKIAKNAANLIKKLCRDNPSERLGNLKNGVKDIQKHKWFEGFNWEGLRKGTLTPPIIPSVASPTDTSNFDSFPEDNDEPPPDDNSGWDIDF

[5] = biological target: T3, cGMP-dependent protein kinase 1 (Homo sapiens); conditions: at 1 µM
[6] = biological target: T4, cGMP-dependent protein kinase 2 (Homo sapiens) (UniProt Q13237); conditions: at 0.1 µM
T4 sequence (whole entry): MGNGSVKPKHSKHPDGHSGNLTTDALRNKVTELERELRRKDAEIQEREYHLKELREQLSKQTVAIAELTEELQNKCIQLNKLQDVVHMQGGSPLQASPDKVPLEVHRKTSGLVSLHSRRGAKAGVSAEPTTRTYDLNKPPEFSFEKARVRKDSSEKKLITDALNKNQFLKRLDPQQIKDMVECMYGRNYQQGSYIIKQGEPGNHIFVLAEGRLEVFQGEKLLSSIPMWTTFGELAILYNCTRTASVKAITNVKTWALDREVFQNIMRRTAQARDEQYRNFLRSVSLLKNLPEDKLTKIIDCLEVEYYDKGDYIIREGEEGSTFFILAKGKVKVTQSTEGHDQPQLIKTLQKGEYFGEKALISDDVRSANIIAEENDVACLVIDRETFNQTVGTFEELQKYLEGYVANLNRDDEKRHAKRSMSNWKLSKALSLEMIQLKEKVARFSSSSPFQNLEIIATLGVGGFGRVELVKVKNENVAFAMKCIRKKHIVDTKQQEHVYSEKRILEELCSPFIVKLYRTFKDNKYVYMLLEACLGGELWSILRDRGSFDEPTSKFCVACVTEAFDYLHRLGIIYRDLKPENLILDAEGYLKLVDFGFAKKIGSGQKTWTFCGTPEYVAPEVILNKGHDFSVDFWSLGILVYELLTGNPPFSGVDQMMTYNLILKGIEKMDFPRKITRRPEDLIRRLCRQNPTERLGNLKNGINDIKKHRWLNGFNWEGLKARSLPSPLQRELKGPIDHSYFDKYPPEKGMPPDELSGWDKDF

[7] = biological target: T4, cGMP-dependent protein kinase 2 (Homo sapiens); conditions: at 1 µM
[8] = biological target: T5, cAMP-dependent protein kinase catalytic subunit PRKX (Homo sapiens) (UniProt P51817); conditions: at 0.1 µM
T5 sequence (whole entry): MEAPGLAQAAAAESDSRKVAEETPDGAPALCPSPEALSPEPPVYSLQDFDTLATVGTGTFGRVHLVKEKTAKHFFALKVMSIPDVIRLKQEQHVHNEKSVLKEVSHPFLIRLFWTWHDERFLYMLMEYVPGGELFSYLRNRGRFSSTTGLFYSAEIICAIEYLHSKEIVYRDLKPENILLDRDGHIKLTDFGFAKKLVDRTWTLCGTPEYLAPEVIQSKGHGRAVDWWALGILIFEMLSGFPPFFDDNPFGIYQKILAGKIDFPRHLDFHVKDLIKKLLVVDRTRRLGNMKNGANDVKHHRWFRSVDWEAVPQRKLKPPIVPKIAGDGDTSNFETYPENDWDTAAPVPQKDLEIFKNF

[9] = biological target: T5, cAMP-dependent protein kinase catalytic subunit PRKX (Homo sapiens); conditions: at 1 µM
[10] = biological target: Rho-associated protein kinase 1 (Homo sapiens) (UniProt Q13464); conditions: at 0.1 µM
[11] = biological target: Rho-associated protein kinase 1 (Homo sapiens) (UniProt Q13464); conditions: at 1 µM
[12] = biological target: Rho-associated protein kinase 2 (Homo sapiens) (UniProt O75116); conditions: at 0.1 µM
[13] = biological target: Rho-associated protein kinase 2 (Homo sapiens) (UniProt O75116); conditions: at 1 µM
[14] = biological target: Ribosomal protein S6 kinase alpha-1 (Homo sapiens) (UniProt Q15418); conditions: at 0.1 µM
[15] = biological target: Ribosomal protein S6 kinase alpha-1 (Homo sapiens) (UniProt Q15418); conditions: at 1 µM
[16] = biological target: Ribosomal protein S6 kinase alpha-3 (Homo sapiens) (UniProt P51812); conditions: at 0.1 µM
[17] = biological target: Ribosomal protein S6 kinase alpha-3 (Homo sapiens) (UniProt P51812); conditions: at 1 µM
[18] = biological target: Ribosomal protein S6 kinase alpha-2 (Homo sapiens) (UniProt Q15349); conditions: at 0.1 µM
[19] = biological target: Ribosomal protein S6 kinase alpha-2 (Homo sapiens) (UniProt Q15349); conditions: at 1 µM
[20] = biological target: Ribosomal protein S6 kinase alpha-6 (Homo sapiens) (UniProt Q9UK32); conditions: at 0.1 µM;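 further: reported value is the mean inhibition of RSK4, from the GSK PKIS kinase inhibitor screen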
Sequence of Ribosomal protein S6 kinase alpha-6 (Homo sapiens) (Q9UK32 whole entry): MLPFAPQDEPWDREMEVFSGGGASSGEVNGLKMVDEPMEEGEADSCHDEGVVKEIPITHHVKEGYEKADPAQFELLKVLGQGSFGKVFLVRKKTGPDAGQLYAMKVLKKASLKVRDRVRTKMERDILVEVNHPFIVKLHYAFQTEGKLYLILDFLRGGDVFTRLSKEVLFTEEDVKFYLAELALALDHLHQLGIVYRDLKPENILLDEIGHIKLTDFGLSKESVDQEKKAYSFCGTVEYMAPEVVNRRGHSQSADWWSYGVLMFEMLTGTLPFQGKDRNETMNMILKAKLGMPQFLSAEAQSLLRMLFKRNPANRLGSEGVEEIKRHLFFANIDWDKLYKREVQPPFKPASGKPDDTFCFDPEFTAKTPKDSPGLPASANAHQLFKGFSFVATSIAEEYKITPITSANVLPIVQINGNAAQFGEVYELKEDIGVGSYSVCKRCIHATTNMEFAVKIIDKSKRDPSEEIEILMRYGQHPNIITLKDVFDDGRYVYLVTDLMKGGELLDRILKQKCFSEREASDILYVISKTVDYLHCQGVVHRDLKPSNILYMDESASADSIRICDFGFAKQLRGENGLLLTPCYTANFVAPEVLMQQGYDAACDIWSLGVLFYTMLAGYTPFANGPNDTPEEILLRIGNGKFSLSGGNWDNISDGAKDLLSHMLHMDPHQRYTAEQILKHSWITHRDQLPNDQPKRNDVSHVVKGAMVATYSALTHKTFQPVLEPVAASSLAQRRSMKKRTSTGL

Sequence of Ribosomal protein S6 kinase alpha-1 (Homo sapiens) (Q15418 whole entry): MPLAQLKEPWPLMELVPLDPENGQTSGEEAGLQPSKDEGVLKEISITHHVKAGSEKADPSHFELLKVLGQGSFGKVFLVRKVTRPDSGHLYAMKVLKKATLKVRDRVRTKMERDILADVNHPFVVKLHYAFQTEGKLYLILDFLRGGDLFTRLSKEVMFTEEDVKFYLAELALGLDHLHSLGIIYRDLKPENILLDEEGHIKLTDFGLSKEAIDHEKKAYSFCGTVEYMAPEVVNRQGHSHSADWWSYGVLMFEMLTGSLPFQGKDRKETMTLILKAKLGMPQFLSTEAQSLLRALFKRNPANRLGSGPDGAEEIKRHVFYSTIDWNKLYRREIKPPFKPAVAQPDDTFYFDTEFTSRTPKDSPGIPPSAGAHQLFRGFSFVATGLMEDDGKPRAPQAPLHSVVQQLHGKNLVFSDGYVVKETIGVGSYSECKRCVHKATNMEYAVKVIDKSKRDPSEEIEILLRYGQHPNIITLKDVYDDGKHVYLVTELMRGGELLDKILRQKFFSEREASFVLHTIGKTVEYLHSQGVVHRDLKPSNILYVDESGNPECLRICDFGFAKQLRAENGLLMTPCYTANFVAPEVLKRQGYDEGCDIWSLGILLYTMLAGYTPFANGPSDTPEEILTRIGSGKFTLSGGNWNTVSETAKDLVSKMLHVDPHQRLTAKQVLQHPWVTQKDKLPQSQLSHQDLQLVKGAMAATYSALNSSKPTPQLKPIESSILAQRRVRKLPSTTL
Sequence of Ribosomal protein S6 kinase alpha-3 (Homo sapiens) (P51812 whole entry): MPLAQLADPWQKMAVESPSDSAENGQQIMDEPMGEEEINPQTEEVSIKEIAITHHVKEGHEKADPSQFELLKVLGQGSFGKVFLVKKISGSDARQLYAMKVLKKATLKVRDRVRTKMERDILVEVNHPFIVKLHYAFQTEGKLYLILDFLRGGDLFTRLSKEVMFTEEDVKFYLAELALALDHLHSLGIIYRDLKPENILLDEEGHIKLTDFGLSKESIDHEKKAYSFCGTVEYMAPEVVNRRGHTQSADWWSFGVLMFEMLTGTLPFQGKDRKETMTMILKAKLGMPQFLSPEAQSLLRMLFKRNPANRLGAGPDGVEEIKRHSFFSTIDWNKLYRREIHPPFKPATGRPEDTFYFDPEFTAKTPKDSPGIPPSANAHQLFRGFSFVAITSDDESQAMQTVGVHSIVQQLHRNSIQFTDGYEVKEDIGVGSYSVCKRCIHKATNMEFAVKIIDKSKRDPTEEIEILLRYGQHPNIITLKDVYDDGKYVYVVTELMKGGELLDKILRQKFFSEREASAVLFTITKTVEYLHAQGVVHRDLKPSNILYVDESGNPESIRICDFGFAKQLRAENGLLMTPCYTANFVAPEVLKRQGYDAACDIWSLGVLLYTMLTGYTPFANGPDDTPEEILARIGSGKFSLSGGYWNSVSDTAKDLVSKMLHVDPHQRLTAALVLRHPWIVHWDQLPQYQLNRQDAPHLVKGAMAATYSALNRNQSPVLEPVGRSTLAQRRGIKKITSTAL
Sequence of Rho-associated protein kinase 2 (Homo sapiens) (O75116 whole entry, looked up): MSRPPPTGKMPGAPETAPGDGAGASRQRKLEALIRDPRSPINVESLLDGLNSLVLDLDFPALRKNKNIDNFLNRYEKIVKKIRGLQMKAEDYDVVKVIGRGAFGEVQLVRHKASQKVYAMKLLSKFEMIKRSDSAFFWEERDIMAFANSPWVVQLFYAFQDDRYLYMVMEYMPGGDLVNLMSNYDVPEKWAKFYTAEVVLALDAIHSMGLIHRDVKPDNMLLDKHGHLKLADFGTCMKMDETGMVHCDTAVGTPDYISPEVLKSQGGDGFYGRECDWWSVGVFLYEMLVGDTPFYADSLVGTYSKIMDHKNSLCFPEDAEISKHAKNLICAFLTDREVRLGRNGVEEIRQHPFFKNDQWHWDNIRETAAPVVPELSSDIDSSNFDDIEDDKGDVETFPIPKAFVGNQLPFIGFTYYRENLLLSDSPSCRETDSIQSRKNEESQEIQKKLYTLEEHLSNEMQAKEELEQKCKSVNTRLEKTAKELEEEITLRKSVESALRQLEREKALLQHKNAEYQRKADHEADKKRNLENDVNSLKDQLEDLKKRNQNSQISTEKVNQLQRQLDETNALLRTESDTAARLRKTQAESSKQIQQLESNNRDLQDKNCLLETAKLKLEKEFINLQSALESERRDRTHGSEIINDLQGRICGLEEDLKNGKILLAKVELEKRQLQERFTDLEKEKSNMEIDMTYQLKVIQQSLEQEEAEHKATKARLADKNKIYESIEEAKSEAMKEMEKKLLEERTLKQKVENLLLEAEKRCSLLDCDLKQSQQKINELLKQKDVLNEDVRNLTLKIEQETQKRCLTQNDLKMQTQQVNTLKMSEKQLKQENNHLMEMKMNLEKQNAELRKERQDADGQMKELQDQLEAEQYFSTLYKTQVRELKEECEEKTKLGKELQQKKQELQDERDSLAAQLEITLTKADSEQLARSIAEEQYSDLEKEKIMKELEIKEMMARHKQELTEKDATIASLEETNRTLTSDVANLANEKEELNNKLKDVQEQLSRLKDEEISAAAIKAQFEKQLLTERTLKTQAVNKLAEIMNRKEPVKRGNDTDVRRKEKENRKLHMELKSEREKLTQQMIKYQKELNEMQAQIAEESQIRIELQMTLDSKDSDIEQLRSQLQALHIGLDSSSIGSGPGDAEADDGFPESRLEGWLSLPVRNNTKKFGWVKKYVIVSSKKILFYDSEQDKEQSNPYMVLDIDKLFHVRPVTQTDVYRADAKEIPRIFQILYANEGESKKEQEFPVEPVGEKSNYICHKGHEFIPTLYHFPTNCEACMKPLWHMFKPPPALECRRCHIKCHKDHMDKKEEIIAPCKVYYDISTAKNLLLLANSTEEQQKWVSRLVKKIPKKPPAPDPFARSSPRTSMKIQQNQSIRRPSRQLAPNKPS
Sequence of Rho-associated protein kinase 1 (Homo sapiens) (Q13464 2-1354 limits assumed): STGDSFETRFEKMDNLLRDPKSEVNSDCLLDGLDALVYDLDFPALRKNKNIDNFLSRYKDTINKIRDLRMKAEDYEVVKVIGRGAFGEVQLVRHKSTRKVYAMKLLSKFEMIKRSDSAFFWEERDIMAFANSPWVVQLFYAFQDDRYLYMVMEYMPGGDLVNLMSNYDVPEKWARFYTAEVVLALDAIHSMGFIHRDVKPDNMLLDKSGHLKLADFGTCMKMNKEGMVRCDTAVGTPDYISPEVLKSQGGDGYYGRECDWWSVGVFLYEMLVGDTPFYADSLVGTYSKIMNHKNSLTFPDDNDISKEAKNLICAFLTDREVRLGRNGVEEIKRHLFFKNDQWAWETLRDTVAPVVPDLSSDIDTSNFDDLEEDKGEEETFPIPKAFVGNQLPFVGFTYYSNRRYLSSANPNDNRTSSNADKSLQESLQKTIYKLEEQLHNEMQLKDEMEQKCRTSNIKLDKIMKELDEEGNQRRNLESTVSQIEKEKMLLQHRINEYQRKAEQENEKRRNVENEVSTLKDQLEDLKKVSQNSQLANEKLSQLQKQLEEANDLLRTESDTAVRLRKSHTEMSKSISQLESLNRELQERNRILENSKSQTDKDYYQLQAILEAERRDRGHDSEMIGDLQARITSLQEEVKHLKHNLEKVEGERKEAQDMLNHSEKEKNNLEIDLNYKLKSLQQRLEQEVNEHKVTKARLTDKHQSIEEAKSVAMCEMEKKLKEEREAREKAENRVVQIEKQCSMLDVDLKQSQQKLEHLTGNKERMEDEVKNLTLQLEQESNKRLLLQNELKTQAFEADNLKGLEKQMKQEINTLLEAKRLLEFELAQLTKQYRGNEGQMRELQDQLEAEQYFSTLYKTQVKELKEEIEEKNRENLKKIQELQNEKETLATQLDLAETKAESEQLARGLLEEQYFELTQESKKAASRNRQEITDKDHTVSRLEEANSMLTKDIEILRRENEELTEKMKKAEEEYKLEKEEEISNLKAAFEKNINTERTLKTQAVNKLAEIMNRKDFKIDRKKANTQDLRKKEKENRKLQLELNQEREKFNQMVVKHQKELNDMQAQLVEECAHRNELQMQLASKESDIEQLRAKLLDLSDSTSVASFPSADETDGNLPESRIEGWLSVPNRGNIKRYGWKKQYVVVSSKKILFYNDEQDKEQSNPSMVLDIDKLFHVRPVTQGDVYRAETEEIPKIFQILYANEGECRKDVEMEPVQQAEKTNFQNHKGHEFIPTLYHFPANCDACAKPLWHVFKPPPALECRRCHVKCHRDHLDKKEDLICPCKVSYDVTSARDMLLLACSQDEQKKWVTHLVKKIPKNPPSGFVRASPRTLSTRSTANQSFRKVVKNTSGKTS

| Compound | inhibition [1] | inhibition [2] | inhibition [3] | inhibition [4] | inhibition [5] | inhibition [6] | inhibition [7] | inhibition [8] | inhibition [9] | inhibition [10] | inhibition [11] | inhibition [12] | inhibition [13] | inhibition [14] | inhibition [15] | inhibition [16] | inhibition [17] | inhibition [18] | inhibition [19] | inhibition [20] |
| --- | --- | --- | --- | --- | --- | --- | --- | --- | --- | --- | --- | --- | --- | --- | --- | --- | --- | --- | --- | --- |
| CCc1cccc(CC)c1/C=C/c1cncc(C(=O)NC)c1 | 7.18% | 3.3% | 7.02% | 2.74% | 2.71% | 1.38% | 1.83% | 3.9% | -1.34% | 0.87% | 1.22% | 1.66% | -0.13% | 1.4% | 0.95% | 0.3% | -0.37% | 1.51% | 0.74% | 0.65% |
| C[C@@H](Oc1cc(-n2cnc3ccc(OCC4CCN(C)CC4)cc32)sc1C(N)=O)c1ccccc1Cl | 12.1% | 5.81% | 12% | 3.88% | 7.13% | 3.5% | 7.56% | 1.81% | -4.06% | 2.64% | 7.23% | 3.44% | 9.54% | 3.39% | 16.8% | 4.17% | 22.5% | 5.72% | 22.4% | 8.06% |
| Cc1ccc(C(=O)NC2CCC2)cc1-c1ccc(C(=O)NCC2CC2)cc1 | 2.79% | 2.86% | 2.6% | 3.87% | 3.84% | 1.07% | 3.54% | 1.55% | -0.61% | 1.21% | 1.32% | 1.03% | -0.46% | 1.52% | 1.45% | 0.97% | 1.47% | 1.58% | 2.68% | 1.63% |
| CN1CCN(CCCNc2nc3ccc(Oc4ccc(NC(=O)Nc5cc(C(F)(F)F)ccc5F)cc4)cc3[nH]2)CC1 | -0.73% | -2.59% | -1.97% | 3.15% | 3.23% | 3.62% | 2.7% | 2.54% | 1.08% | 1.94% | 3.23% | 0.43% | 0.51% | 1.08% | -1.68% | 1.52% | -0.48% | 0.97% | 2.27% | 1.31% |
| NC(=O)c1cc(-c2ccncc2)cc(-c2ccccc2)c1N | 5.63% | 5.86% | 6.16% | 3.61% | 8.21% | 2.71% | 5.42% | 1.92% | 2.61% | 1.71% | 6.72% | 3.44% | 9.1% | 1.01% | -1.21% | 1.46% | 1.47% | 3.07% | 2.57% | 2.79% |
| NC(=O)c1cc(-c2ccc(F)cc2)cc(-c2ccncc2)c1N | 4.06% | 3.88% | 2.86% | 1.49% | 5.83% | 1.73% | 2.74% | 1.1% | 3.07% | -0.55% | 1.76% | 2.33% | 6.23% | 1.16% | 2.59% | 0.17% | 1.79% | 1.82% | 2.97% | 0.55% |
| NS(=O)(=O)c1ccc(Nc2cc(-c3ccc(O)c(F)c3)n[nH]2)cc1 | 2.89% | -2.85% | 0.82% | -1.74% | -1% | -1.16% | 0.01% | -0.97% | -1.36% | -0.2% | 1.73% | -1.97% | 3.32% | 4.13% | 32.6% | 13.1% | 56.4% | 16.5% | 63.5% | 13.4% |
